FUS yeast rescue: suppressors of FUS proteinopathy in yeast; AID 1347120; Potency, µM (doses to about 76.6 µM), usual class: activators; S. cerevisiae FUS-expressing, growth rescue, OD600, 24 h; 390,000 tested, 0.24% active;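 also: plate controls were DMSO vehicle for no effect and reference control for full effect; nearly all actives have a fitted effect of over 55% in size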
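Compound concentration series was pinned onto galactose-induced FUS-expressing yeast seeded at OD 0.005. Plates sat 24hr at 30C; absorbance at 600 nm gave growth. DMSO served as background control.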
Abeta rescue: restores growth of yeast expressing A-beta42 peptide. 410,000 tested, 0.063% active. Potency, µM (series often up to 46.1 µM), usual class: activators. yeast expressing A-beta42, growth rescue, OD600, 48 h; response scale: 0% DMSO, 100% iron-clioquinol control; also: nearly all actives have a fitted effect of over 55% in size
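Yeast growth medium received pinned compounds, then yeast cells expressing toxic A-beta were added; plates incubated at 30 C for 48 hr. Growth read as absorbance at 600 nm, normalized to DMSO and equimolar FeCl3 plus clioquinol controls.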
Mito fusion yeast: inhibitors of mitochondrial division or activators of mitochondrial fusion; S. cerevisiae fusion-defective mutant growth rescue, CellTiterGlo 48 h; Potency, µM (top dose mostly 46.1 µM), inactives show at the top dose growth rescue (activation), most hits filed as activators; 320,000 tested, 0.23% active; also: % of control where 0% means no effect; nearly all actives have a fitted effect of over 45% in size
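Growth-rescue viability read-out: after 48 h at the non-permissive 37C in glycerol/ethanol YPEG, yeast mitochondrial fusion mutants are measured by CellTiterGlo luminescence; compounds (23 nl pinned per well) restoring growth score as division inhibitors or fusion activators.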
TDP43 rescue: inhibitors of TDP-43 toxicity in yeast; 410,000 tested, 1.8% active; Potency, µM (top dose mostly 46.1 µM), for the others: at the highest dose growth rescue (activation), actives largely listed as activators; TDP-43 expressing yeast growth rescue, BacTiter-Glo, 24 h; also: % of control where 0% means no effect; nearly all actives have a fitted effect of over 50% in size
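Readout is BacTiter-Glo luminescence of cell growth, so inhibitors register as activators. TDP-43-expressing yeast at OD600=0.02 in galactose medium, after raffinose pregrowth to mid-log, were incubated with compound for 24 hr at 30 deg C.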
aSyn rescue: alpha-synuclein toxicity inhibition in yeast; Yeast expressing alpha-synuclein, growth rescue, BacTiter-Glo, 24 h; Potency, µM (titrated, usually from 46.1 µM), for inactives: at the top dose growth rescue (activation), actives largely listed as activators; 370,000 tested, 0.14% active; AID 652106; also: % of control where 0% means no effect; nearly all actives have a fitted effect of over 65% in size
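Galactose-induced alpha-syn yeast (OD600=0.02, raffinose-pregrown) + pinned cpd, 24 hr, 30 deg C; growth by BacTiter-Glo luminescence. Growth restoration scores as activation.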
* marks the source's active call; other numbers are inactive results; i = inactive; ? = inconclusive; · = not tested or not shown; ! = repeats disagree; [ ] = another dose, or the depositor's remark. An excerpt weighted towards active compounds, which were near 2.2% of everything screened. Calls follow the shape of the dose curve; as a rule, active = well fitted curve in the direction sought with a large enough effect; inconclusive = small, poorly fitted or top-dose-only effect, or another doubt; inactive = no such curve, though single readings can be large; an effect the other way counts as inactive or inconclusive. Potency is read from the fitted curve at half-maximal effect.

SMILES	FUS yeast rescue	Abeta rescue	Mito fusion yeast	TDP43 rescue	aSyn rescue
COC(=O)[C@]12C[C@H](CC(=O)N3CCCCC3)C(=O)N(Cc3ccco3)C1=C[C@H](C(C)(C)C)O[C@@H]2C	i	·	·	·	·
Cc1nc2ccc(NS(=O)(=O)c3ccccc3Cl)cc2s1	i	i	1%	18µM*	21%
CCN(CC)c1ccc(-c2nn3c(-c4ccccc4Cl)nnc3s2)cc1	32µM*	·	·	·	·
Cc1cccc(OCCCCn2c(C3CC(=O)N(c4ccc(C)cc4C)C3)nc3ccccc32)c1 (stereo not given)	?	i	·	32µM*	·
CCCCNc1ncnc2c1cnn2-c1ccc(C)cc1C	i	i	14%	13µM*	-10%
Cc1csc(NC(=O)c2ccc(C)c([N+](=O)[O-])c2)n1	·	i	-3%	20µM*	-10%
Oc1sc(C=Nc2ccc(F)cc2)c2ccccc12	i	i	-3%	0.63µM*	0%
CC(=O)c1cccc(NC(=O)c2csc(-n3nc(C)cc3C(F)(F)F)n2)c1	i	i	3%	13%	-4%
Cc1cc(C)cc(-n2ccn(Cc3ccc(F)cc3)c(=O)c2=O)c1	i	i	·	11%	·
CC(=O)NCCc1nc(-c2ccc(Cl)cc2)no1	i	i	·	-1%	7%
COc1cc(Nc2nc(SCc3cccc(Cl)c3)nc3ccccc23)cc(OC)c1	i	i	·	18µM*	·
Cc1ccccc1Cn1c(CN2CCC(C(=O)NCCc3ccccc3)CC2)cc2ccccc21	i	i	·	5%	·
O=C(NCCc1ccc(F)cc1)NC12CC3CC(CC(C3)C1)C2	i	i	15%	4%	-13%
O=C(NCc1ccco1)c1cccc2c(-c3ccc(F)c(F)c3)coc12	i	i	·	14µM*	1%
COC(=O)[C@H]1C[C@]2(C/C=C(\C)CCC=C(C)C)c3ccccc3N[C@H]2N1	i	·	·	·	·
CCOC(=O)Cn1nc(/C=C/c2ccc(C(C)C)cc2)ccc1=O	?	i	-5%	20µM*	18%
O=C(O)C1CCN(c2c([N+](=O)[O-])cc(C(F)(F)F)cc2[N+](=O)[O-])CC1	i	i	0%	20µM*	3%
O=C(CCn1nnc2ccccc21)N1CCN(c2ccc(F)cc2)CC1	i	·	·	·	·
O=C(COC(=O)c1ccccc1Br)NCCc1ccc(F)cc1	·	i	3%	20µM*	19%
COC(=O)c1ccc(OC(=O)CS(=O)c2ccccc2[N+](=O)[O-])cc1 (stereo not given)	i	i	1%	13µM*	10%
COCCn1c(=NC(=O)CSC(C)=O)sc2cc(F)ccc21	i	?	2%	25%	1%
O=C(Nc1ccc(F)cc1)c1ccc2ncsc2c1	i	i	-47%	25µM*	-20%
O=C(CSCc1cnn(-c2ccccc2)c1-n1cccc1)NCc1ccc2c(c1)OCO2	i	i	22µM*	10%	4%
CCOC(=O)c1ccc(Oc2nc(N(C)C)nc(N(C)C)n2)cc1	i	i	6%	19%	3%
COC(CNC(=O)[C@H](Cc1ccccc1)NC1(C(=O)NC2CCCCC2)CCC1)OC	i	·	·	·	·
SMILES	FUS yeast rescue	Abeta rescue	Mito fusion yeast	TDP43 rescue	aSyn rescue
O=C(NCCc1ccccc1)c1ccc(-c2ccc(F)cc2)o1	i	i	-2%	20µM*	0%
COc1ccc(S(=O)(=O)N(Cc2nc(-c3ccccc3)no2)C2CCCCC2)cc1	i	i	·	10%	·
Cc1ccc(-n2c(SCC(=O)c3ccc(O)c(O)c3)nnc2-c2ccccc2)cc1	7.9µM*	·	·	·	·
CC(=O)Nc1ccc(NS(=O)(=O)c2ccc(-c3cnc(C4CC4)o3)cc2)cc1	i	i	1%	-9%	-2%
CN(Cc1ccco1)S(=O)(=O)c1ccc(CN2C(=O)c3cccnc3C2=O)s1	i	i	-5%	18µM*	?
C#CCOCCOCCOCCNc1nc(N2CCN(C(=O)CCCCCCCCCCNC(=O)[C@H](CCCCN)n3cc(C)nn3)CC2)nc(N2CCN(C(=O)CCCCCCCCCCNC(=O)[C@@H]([C@H](C)O)n3cc(C)nn3)CC2)n1	11µM*	i	-8%	5%	0%
COC(=O)N[C@@H]1C[C@H]2[C@@H]3CC[C@H]4C[C@@H](OC)CC[C@]4(C)[C@H]3CC[C@]12C	i	i	4%	4%	-11%
CCN(CC)C(=O)[C@H]1CC(CC(=O)NCC23CC4CC(CC(C4)C2)C3)C(=O)N2CCc3c([nH]c4ccccc34)[C@]12C (stereo not given in full)	i	i	·	28µM*	?
CCCCc1cc(=O)oc2cc(C)c(CN3CCCC3)c(O)c12	?	i	-1%	-16%	7%
NC(=O)c1nsc(C(=O)N(CC(=O)NC2CCCCC2)Cc2ccc3c(c2)OCO3)c1N	·	·	·	·	-3%
CC1(C)Nc2cccc3c(N=Nc4ccc(N=Nc5ccccc5)c5ccccc45)ccc(c23)N1	·	·	·	·	-43%
CN(C)c1ccc(/C=C2\C=Cc3ccccc32)cc1Cl	·	·	·	·	-10%
Cc1oc(-c2ccc(C(=O)NCCC(C)C)cc2)nc1CS(=O)(=O)c1ccccc1	i	i	·	-7%	·
Cc1cccc(N2CCN(C(=O)CSc3ccsc3[N+](=O)[O-])CC2C)c1 (stereo not given)	i	?	20%	18µM*	9%
Cc1ccc(Cl)cc1-n1ncc2c(NCCC3=CCCCC3)ncnc21	?	i	·	35µM*	·
O=C(Nc1cc(C(F)(F)F)ccc1N1CCCC1)c1ccc2c(c1)OCO2	i	i	3%	18µM*	-17%
COc1ccc(CNC(=O)CCNS(=O)(=O)c2ccc3[nH]c(=O)oc3c2)cc1	i	·	·	·	·
CN(/N=C/c1cc(Br)cc(Br)c1O)c1cccc(C(F)(F)F)n1	i	i	-5%	?	8.9µM*
Cc1cc(SCC(=O)Nc2ccc(Cl)cc2)nc2ccccc12	i	i	·	18%	·
Cc1cccc(OCc2nnc(-c3ccccc3)o2)c1	i	i	·	15%	·
CCCCN1C(=O)C(CC(=O)NCCCCc2ccccc2)CC(C(=O)N2CCOCC2)=C1C (stereo not given)	i	i	·	25%	20µM*
CC1CCN(C(=O)c2ccc(-c3ccccc3Cl)o2)CC1	i	i	16µM*	-13%	1%

Screening data from PubChem.
